# In PMC7862700, “An all-to-all approach to the identification of sequence-specific readers for epigenetic DNA modifications on cytosine”:
# How the values were obtained:
# Experiment in all cases: DAPPL (digital affinity profiling via proximity ligation, sequencing); 10 mM Tris-HCl pH 7.5, 50 mM NaCl, 1 mM DTT, 4% glycerol, room temperature, 30 min; GST-TFs on glutathione beads, 16-mer random dsDNA library, 0.1% formaldehyde crosslink after washing; high values mean tight binding
# Conditions in all cases: protein: recombinant; tags: N-terminal GST; dsDNA, one strand shown
# [1] = target: T1, FLI1 (Homo sapiens, UniProt Q01543 1-452)
# T1 sequence: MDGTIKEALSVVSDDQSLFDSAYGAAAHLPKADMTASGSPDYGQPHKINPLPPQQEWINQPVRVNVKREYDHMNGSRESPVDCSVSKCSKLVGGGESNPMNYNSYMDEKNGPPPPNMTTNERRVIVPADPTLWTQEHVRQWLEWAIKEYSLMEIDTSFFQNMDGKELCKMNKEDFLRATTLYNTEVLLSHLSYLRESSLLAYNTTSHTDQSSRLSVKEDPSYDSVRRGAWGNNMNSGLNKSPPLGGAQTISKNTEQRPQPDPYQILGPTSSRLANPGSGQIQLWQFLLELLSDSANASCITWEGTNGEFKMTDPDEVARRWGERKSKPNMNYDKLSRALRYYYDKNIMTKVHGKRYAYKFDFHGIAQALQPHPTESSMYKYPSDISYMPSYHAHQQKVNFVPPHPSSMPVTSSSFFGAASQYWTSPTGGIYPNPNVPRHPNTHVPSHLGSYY
# Summary of the method: (§1)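 Human transcription factors were made in yeast as GST fusions, captured on glutathione beads and barcoded with DNA. With a tag-only sample included, the pool was incubated with 200 nmole of a random double-stranded 16-mer DNA library in Tris/NaCl/DTT/glycerol buffer at room temperature for 30 min, then crosslinked with 0.1% formaldehyde after washing, ligated by proximity, amplified and sequenced. For binding signal, each hexamer's read frequency for a factor is divided by its frequency for the tag-only sample.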
# [2] = target: T2, ELK1 (Homo sapiens, UniProt P19419 1-428)
# T2 sequence: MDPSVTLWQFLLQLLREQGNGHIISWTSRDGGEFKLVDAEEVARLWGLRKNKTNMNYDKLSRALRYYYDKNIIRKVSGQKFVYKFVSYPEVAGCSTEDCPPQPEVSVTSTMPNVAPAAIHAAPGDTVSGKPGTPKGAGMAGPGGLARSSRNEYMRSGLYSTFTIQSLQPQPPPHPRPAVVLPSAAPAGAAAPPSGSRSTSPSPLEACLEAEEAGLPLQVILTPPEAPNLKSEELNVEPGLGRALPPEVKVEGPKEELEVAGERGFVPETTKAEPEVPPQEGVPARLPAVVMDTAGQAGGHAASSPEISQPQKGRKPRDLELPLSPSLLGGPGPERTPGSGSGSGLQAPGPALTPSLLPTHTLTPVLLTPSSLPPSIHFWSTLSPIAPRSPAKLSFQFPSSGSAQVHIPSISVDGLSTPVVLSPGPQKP
# Summary of the method: as §1
# [3] = target: T3, GABPA (Homo sapiens, UniProt Q06546 1-454)
# T3 sequence: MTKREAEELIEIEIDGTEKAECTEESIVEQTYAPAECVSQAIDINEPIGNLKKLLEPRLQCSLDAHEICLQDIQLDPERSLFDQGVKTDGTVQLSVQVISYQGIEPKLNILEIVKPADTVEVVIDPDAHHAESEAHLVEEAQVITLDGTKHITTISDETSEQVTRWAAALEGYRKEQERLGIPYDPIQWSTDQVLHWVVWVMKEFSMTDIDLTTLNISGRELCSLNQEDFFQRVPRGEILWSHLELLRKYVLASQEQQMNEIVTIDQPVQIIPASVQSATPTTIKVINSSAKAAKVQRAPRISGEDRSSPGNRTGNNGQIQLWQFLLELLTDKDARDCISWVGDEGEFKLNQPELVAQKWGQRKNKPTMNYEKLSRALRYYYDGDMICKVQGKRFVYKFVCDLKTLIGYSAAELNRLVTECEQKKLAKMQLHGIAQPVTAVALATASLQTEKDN
# Summary of the method: as §1
# [4] = target: ELF1 (Homo sapiens, UniProt P32519 1-619)
# ELF1, sequence (P32519 whole entry): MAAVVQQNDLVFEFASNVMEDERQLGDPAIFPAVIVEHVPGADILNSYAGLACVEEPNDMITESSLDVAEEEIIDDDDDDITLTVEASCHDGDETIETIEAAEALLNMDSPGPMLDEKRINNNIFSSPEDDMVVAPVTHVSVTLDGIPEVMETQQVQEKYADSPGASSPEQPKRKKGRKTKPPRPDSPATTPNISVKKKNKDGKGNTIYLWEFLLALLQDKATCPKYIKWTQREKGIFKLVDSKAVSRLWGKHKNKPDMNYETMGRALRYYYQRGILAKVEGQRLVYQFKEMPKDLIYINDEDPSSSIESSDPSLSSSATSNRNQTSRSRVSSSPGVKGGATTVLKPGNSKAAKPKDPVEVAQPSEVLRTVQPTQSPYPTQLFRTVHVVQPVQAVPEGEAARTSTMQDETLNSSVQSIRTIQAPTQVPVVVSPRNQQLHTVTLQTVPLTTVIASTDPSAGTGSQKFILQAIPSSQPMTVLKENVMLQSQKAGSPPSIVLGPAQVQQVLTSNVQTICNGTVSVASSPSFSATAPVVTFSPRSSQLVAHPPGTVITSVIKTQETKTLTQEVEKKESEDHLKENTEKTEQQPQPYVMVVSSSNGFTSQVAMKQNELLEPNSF
# Summary of the method: as §1
# [5] = target: T4, EHF (Homo sapiens, UniProt Q9NZC4 1-300)
# T4 sequence: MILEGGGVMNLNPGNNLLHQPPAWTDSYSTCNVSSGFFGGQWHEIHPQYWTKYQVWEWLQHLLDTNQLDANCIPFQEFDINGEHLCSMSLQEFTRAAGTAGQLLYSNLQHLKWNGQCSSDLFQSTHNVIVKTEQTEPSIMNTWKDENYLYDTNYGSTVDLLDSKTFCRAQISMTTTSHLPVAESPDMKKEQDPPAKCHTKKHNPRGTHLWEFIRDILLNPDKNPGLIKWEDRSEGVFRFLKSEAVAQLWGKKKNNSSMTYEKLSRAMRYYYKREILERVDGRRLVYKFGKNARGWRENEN
# Summary of the method: as §1
# [6] = target: SPIB (Homo sapiens, UniProt Q01892 1-262)
# SPIB, sequence (Q01892 whole entry): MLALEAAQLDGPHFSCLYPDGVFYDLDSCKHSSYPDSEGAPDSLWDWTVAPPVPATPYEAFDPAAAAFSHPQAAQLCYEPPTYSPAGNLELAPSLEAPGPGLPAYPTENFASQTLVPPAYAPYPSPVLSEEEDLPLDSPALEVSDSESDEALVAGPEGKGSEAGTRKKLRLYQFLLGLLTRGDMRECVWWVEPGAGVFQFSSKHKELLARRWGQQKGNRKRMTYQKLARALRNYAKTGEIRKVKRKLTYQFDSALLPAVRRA
# Summary of the method: as §1
# [7] = target: T5, ELK3 (Homo sapiens, UniProt P41970 1-407)
# T5 sequence: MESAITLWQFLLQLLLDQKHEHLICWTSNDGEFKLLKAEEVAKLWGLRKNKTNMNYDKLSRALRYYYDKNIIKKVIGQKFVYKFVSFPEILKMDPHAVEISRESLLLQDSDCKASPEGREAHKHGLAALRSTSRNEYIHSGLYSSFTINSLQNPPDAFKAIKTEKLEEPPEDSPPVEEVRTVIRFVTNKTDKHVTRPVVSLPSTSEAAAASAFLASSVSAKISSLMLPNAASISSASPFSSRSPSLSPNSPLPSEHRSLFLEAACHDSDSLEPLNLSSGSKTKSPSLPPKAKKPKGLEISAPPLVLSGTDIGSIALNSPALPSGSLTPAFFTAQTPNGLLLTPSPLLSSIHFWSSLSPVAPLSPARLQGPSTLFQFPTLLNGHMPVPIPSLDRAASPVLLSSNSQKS
# Summary of the method: as §1
# [8] = target: T6, SPIC (Homo sapiens, UniProt Q8N5J4 1-248)
# T6 sequence: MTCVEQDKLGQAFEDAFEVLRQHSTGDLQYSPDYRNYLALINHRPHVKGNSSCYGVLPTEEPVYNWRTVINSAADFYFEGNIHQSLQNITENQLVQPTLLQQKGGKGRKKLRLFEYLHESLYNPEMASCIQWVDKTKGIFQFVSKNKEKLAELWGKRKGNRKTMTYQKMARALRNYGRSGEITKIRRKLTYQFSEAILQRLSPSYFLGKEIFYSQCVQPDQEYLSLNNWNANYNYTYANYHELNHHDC
# Summary of the method: as §1
# [9] = target: ELF4 (Homo sapiens, UniProt Q99607 1-663)
# ELF4, sequence (Q99607 whole entry): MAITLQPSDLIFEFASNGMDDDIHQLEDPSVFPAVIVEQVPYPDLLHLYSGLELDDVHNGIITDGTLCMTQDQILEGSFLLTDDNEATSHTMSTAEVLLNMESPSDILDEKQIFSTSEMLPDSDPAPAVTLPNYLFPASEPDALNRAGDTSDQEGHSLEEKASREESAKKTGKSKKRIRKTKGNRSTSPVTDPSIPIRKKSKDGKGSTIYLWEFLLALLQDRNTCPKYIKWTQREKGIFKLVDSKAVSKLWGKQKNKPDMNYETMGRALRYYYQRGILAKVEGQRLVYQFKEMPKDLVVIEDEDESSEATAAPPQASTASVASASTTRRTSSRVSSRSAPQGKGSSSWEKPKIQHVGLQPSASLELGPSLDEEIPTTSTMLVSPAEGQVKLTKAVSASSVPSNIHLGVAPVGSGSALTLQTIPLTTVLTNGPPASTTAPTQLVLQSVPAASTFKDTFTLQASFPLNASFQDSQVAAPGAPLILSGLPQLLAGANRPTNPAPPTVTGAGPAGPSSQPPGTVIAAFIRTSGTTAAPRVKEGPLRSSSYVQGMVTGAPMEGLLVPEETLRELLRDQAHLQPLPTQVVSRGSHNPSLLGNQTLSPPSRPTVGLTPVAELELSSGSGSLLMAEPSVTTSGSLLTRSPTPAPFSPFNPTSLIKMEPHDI
# Summary of the method: as §1
# [10] = target: T7, ELK4 (Homo sapiens, UniProt P28324-2 1-405)
# T7 sequence: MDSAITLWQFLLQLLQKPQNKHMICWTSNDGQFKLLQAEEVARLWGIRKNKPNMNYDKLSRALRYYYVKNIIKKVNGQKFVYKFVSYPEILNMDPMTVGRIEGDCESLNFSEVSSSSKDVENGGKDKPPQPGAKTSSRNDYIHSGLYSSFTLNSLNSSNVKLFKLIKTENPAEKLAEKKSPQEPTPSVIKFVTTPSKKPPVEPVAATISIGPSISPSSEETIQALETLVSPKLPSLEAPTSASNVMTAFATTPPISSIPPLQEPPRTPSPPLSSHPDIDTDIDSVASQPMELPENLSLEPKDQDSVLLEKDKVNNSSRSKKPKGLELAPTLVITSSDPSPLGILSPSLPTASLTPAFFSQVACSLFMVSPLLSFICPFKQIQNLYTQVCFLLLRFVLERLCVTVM
# Summary of the method: as §1
# [11] = target: T8, ELF3 (Homo sapiens, UniProt P78545 1-371)
# T8 sequence: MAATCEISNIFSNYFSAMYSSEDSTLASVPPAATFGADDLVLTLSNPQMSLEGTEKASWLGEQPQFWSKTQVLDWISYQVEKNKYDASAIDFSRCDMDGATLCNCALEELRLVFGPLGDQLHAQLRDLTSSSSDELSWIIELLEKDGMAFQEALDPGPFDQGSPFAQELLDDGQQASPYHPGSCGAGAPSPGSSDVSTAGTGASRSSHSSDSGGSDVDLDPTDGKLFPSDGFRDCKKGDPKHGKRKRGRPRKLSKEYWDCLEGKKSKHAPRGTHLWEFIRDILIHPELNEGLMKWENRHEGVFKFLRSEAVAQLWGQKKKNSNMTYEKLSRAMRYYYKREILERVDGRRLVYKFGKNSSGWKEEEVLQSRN
# Summary of the method: as §1
# [12] = target: ETV1 (Homo sapiens, UniProt P50549 1-477)
# ETV1, sequence (P50549 whole entry): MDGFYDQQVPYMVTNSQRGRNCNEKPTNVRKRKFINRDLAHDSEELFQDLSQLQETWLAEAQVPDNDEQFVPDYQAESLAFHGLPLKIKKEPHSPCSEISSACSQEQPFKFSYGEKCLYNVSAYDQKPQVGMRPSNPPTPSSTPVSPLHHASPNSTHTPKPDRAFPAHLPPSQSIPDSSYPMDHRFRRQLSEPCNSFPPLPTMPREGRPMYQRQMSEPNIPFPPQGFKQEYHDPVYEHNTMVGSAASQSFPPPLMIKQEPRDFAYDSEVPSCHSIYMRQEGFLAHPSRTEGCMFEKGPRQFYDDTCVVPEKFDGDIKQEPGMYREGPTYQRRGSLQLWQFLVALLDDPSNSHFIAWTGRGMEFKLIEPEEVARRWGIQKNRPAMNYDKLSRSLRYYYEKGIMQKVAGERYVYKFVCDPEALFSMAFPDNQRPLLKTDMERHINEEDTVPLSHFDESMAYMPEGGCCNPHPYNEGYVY
# Summary of the method: as §1
# [13] = target: T9, ERF (Homo sapiens, UniProt P50548 1-548)
# T9 sequence: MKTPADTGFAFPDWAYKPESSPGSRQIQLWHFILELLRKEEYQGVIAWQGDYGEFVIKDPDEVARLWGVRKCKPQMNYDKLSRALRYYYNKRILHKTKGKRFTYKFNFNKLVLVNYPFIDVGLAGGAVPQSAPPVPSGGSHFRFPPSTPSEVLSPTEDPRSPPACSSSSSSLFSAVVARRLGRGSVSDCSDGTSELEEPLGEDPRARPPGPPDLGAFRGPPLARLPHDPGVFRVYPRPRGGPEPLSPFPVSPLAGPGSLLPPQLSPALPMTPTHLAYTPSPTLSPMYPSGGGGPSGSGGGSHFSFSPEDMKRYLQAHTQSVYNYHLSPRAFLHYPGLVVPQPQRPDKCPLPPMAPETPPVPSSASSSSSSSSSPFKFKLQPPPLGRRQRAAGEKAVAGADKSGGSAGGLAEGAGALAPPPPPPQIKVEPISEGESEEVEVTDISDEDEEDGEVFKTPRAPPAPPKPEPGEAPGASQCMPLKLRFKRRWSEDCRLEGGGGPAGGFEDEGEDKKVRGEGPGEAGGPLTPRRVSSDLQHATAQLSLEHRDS
# Summary of the method: as §1
# [14] = target: T10, ETV3L (Homo sapiens, UniProt Q6ZN32 1-361)
# T10 sequence: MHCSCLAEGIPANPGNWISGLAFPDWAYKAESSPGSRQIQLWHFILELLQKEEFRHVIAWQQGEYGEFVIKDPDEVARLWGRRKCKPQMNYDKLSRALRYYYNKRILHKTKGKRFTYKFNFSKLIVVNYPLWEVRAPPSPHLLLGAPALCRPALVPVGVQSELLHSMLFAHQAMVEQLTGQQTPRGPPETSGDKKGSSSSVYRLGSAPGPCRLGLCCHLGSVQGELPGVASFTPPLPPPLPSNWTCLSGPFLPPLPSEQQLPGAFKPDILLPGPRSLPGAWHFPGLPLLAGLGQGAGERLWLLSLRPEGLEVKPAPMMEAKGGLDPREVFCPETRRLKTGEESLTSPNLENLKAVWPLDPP
# Summary of the method: as §1
# [15] = target: T11, ETS2 (Homo sapiens, UniProt P15036 1-469)
# T11 sequence: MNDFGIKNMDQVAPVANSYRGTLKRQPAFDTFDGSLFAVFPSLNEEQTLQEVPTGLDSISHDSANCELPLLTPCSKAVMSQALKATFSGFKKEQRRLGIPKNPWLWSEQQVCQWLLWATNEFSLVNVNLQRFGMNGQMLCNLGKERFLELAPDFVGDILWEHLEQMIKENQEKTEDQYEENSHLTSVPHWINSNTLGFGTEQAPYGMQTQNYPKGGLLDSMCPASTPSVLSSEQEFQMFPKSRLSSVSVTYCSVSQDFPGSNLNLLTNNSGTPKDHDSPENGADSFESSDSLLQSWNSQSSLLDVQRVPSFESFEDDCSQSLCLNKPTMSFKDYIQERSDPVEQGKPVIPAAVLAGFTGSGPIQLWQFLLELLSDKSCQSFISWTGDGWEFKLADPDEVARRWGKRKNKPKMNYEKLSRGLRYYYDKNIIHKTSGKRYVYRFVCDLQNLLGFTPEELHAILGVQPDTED
# Summary of the method: as §1
# [16] = target: T12, ETV7 (Homo sapiens, UniProt Q9Y603 1-341)
# T12 sequence: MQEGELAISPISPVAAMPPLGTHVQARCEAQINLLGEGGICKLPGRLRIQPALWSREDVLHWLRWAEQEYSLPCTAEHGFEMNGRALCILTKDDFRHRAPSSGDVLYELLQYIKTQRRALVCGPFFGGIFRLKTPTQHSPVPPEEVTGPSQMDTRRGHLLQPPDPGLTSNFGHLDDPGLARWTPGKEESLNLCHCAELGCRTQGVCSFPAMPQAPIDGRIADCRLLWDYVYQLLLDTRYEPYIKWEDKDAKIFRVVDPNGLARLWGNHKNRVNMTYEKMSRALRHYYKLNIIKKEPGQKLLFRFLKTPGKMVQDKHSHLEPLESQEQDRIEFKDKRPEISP
# Summary of the method: as §1
# [17] = target: T13, ETV3 (Homo sapiens, UniProt P41162-2 1-143)
# T13 sequence: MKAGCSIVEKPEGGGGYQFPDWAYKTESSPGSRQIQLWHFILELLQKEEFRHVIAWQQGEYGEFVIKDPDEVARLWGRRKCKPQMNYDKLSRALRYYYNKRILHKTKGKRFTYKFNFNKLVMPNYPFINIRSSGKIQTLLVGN
# Summary of the method: as §1
# [18] = target: ETV6 (Homo sapiens, UniProt P41212 1-452)
# ETV6, sequence (P41212 whole entry): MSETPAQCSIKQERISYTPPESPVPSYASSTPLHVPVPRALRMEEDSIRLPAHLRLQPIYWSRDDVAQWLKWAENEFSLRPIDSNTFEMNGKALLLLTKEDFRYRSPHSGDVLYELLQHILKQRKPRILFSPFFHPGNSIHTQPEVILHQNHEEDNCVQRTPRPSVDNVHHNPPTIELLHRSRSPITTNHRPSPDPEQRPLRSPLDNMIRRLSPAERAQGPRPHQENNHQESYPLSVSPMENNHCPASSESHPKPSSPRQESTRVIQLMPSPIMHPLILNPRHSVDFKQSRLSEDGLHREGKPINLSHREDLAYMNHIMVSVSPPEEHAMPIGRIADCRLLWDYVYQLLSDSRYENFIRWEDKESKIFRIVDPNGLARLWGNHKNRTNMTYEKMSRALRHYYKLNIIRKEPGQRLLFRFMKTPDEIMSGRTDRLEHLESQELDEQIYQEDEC
# Summary of the method: as §1
sequence,measurement,setting,value
GTTTGC,binding signal,[1],"1.06 fold enrichment (6-mer frequency, TF over GST control)"
same,binding signal,[2],"1.11 fold enrichment (6-mer frequency, TF over GST control)"
same,binding signal,[3],"1.04 fold enrichment (6-mer frequency, TF over GST control)"
same,binding signal,[4],"1.02 fold enrichment (6-mer frequency, TF over GST control)"
same,binding signal,[5],"1.11 fold enrichment (6-mer frequency, TF over GST control)"
same,binding signal,[6],"1.07 fold enrichment (6-mer frequency, TF over GST control)"
same,binding signal,[7],"1.12 fold enrichment (6-mer frequency, TF over GST control)"
same,binding signal,[8],"1.2 fold enrichment (6-mer frequency, TF over GST control)"
same,binding signal,[9],"1.15 fold enrichment (6-mer frequency, TF over GST control)"
same,binding signal,[10],"1.17 fold enrichment (6-mer frequency, TF over GST control)"
same,binding signal,[11],"1.23 fold enrichment (6-mer frequency, TF over GST control)"
same,binding signal,[12],"1.14 fold enrichment (6-mer frequency, TF over GST control)"
same,binding signal,[13],"1.1 fold enrichment (6-mer frequency, TF over GST control)"
same,binding signal,[14],"1.05 fold enrichment (6-mer frequency, TF over GST control)"
same,binding signal,[15],"1.08 fold enrichment (6-mer frequency, TF over GST control)"
same,binding signal,[16],"1.01 fold enrichment (6-mer frequency, TF over GST control)"
same,binding signal,[17],"1.1 fold enrichment (6-mer frequency, TF over GST control)"
same,binding signal,[18],"1.02 fold enrichment (6-mer frequency, TF over GST control)"
